This is an account of results in PubChem BioAssay AID372 (MTDP, 2006).

Out of some 100,000 compounds screened, about 770 (0.77%) were called active. The sample holds actives, similar compounds and a random draw of the others, so the mix is not that of the screen. No stated cut-off is given here; in the data, active means inhibition above about 50%; inactive means the rest.

This assay addresses Gag-Pol polyprotein (Human immunodeficiency virus type 1 group M subtype B (isolate HXB2)) (UniProt P04585). The assay can be described thus: RNase H inhibition, HIV 1 Gag Pol polyprotein, FRET biochemical assay, screening (AID 372). Conditions: HIV-1 RT RNase H, FRET RNA/DNA substrate fluorescence; at 10 µM; stronger effect = higher value.
What is called inhibition is the relative decrease from the control value, in per cent. Consider `CC(C)c1cc(C(C)C)c(S(=O)(=O)NNC(=O)c2ccncc2)c(C(C)C)c1`, for which the inhibition is 1% (inactive).
With `CC(=O)N(C)c1ccc(NC(=O)/C=C/c2cccc3ccccc23)cc1`, the inhibition is 53% (active).
`CCC(Sc1nc2ccccc2s1)C(=O)Nc1ccc([N+](=O)[O-])cc1` (stereo unspecified): the inhibition is 10% (inactive).
As to `O=C(N/N=C/c1ccc(O)c(Br)c1)c1cccc(Br)c1`, the inhibition was 0% (inactive).
For the compound `O=C1N=c2ccc(Br)cc2=C1c1sc(=O)n(-c2ccc(O)cc2)c1O`, the inhibition was 41% (inactive).
With `Cc1cc(C)c2c(=O)[nH]c(SCC(=O)c3ccc(Br)cc3)nc2n1`, the inhibition was 20% (inactive).
As to `COc1ccc(C(=O)N/C(=C\c2ccc(-c3cccc([N+](=O)[O-])c3)o2)C(=O)NCc2ccncc2)cc1`, the inhibition was 0% (inactive).
In the case of `CCOC(=O)/C=C/COc1ccc2oc(-c3ccccc3)c(C(=O)OCC)c2c1`, the inhibition was 10% (inactive).
The value for `Cc1c(N2C(=O)S/C(=C\c3ccccc3)C2=O)c(=O)n(-c2ccccc2)n1C` was 0% (inactive).
As for `COc1cc(/C=C2\C(=O)N(c3ccc(S(N)(=O)=O)cc3)N=C2C)cc(Br)c1OCc1ccccc1`, the inhibition is 16% (inactive).
On to `COc1ccccc1/C=C1/SC(=NCc2ccccc2)N(Cc2ccccc2)C1=O`, for which the inhibition is 28% (inactive).
`O=Cc1cc(Cl)c(OCc2ccc([N+](=O)[O-])cc2)c(Cl)c1`: the inhibition was 25% (inactive).
The value for `Cc1ccc(OCC(=O)Nc2nc(-c3ccccc3)cs2)c(C)c1` was 5% (inactive); that for `N=C1S/C(=C\c2ccc(-c3ccc([N+](=O)[O-])cc3)o2)C(=O)N1c1ccc2c(c1)OCO2` was 12% (inactive).
As for `CCCOc1ccc(C(=O)Nc2ccc3oc(-c4c(F)c(F)c(F)c(F)c4F)nc3c2)cc1`, the inhibition was 14% (inactive).
As to `C=CCN1C(=O)/C(=C/c2cc(C)n(-c3ccc(C(=O)O)cc3C)c2C)C(=O)NC1=S`, the inhibition is 6% (inactive).
`COc1ccc(-c2nc3cc(NC(=S)NC(=O)c4ccccc4C)ccc3o2)cc1Cl`: the inhibition is 56% (active).
Take `CC1=C(C)CC(C(=O)Nc2ccc(Br)cc2)C(C(=O)O)C1` (stereo unspecified): the inhibition is 8% (inactive).
The value for `CC1=NN(c2ccccc2)C(=O)C1C(c1cccc([N+](=O)[O-])c1)C1C(=O)N(c2ccccc2)N=C1C` (stereo unspecified) was 12% (inactive); that for `Cc1ccccc1N1C(=O)/C(=C\c2cn(CC(=O)Nc3ccccc3)c3ccccc23)C(=O)NC1=S` was 26% (inactive).
The value for `CC(=O)Nc1cccc(NC(=O)c2ccc(Cl)cc2Cl)c1` was 3% (inactive); that for `CCN(CC)c1ccc(NS(=O)(=O)c2ccc(Cl)cc2)cc1` was 28% (inactive); that for `O=C(Nc1cccc2ccccc12)ON=C1c2ccccc2-c2ccccc21` was 56% (active).
The value for `O=C(NC(=S)Nc1cccc(C(F)(F)F)c1)c1ccc(-c2ccc(Cl)cc2)o1` was 10% (inactive); that for `COc1cc(NC(=O)c2cccc(Br)c2)ccc1NC(=O)c1cc2ccccc2o1` was 51% (active).
For the compound `CCOC(=O)C(N)CSC1CC(=O)N(c2ccc(Cl)c(Cl)c2)C1=O` (stereo unspecified), the inhibition was 7% (inactive).
In the case of `O=C(Nc1ccc2oc(-c3cccc(F)c3)nc2c1)c1cccc(F)c1`, the inhibition is 14% (inactive).
Take `O=c1oc2ccccc2cc1-c1nn(-c2ccccc2)cc1/C=N/O`: the inhibition is 21% (inactive).
In the case of `COc1cc(/C=C2\SC(=Nc3ccc(C)c(Cl)c3)NC2=O)ccc1C`, the inhibition is 56% (active).
The value for `Cc1ccc2nc(-c3sc(=S)n(-c4ccccc4)c3N)[nH]c2c1` was 21% (inactive).
For the compound `COC(=O)C1=C(C(=O)OC)SC2(S1)C(C(=O)OC)=C(C(=O)OC)SC1=C2c2cccc(C)c2NC1(C)C`, the inhibition is 18% (inactive).
Take `O=C(O)c1cccc(-c2ccc(/C=C3\SC(=S)N(c4ccc([N+](=O)[O-])cc4)C3=O)o2)c1`: the inhibition is 12% (inactive).
`Cc1cc(=O)oc2c(C)c3occ(-c4ccccc4)c3cc12`: the inhibition was 31% (inactive).
Consider `COc1ccc(C(=O)Nc2ccc(-c3nc4cc(C)ccc4o3)cc2)cc1Br`, for which the inhibition is 23% (inactive).
The value for `CC1=NN(c2ccc(S(N)(=O)=O)cc2)C(=O)/C1=C\c1ccc(-c2ccc(Br)cc2)o1` was 59% (active); that for `O=C1N=c2ccccc2=C1c1sc(=S)n(-c2ccc(F)cc2)c1O` was 12% (inactive); that for `COC(=O)c1sccc1NS(=O)(=O)c1ccc(Cl)cc1` was 70% (active).
`COc1cc(/C=C/C(=O)c2c(-c3ccccc3)c3cc(Br)ccc3[nH]c2=O)cc(OC)c1OC`: the inhibition is 0% (inactive).
As for `CCOC(=O)c1[nH]c(C)c(C(=O)N/N=C/c2ccc(-c3ccc(Cl)cc3)o2)c1C`, the inhibition was 18% (inactive).
For `CCOc1ccc(/C=N/N2CCN(Cc3cccc4ccccc34)CC2)cc1OC`, the inhibition is 13% (inactive).
With `Cc1ccc2nc(-c3cccc(NC(=O)c4ccc5ccccc5c4)c3)oc2c1`, the inhibition was 38% (inactive).
For the compound `COc1ccc(C(=O)NC(=S)Nc2ccc(Br)cn2)cc1OC`, the inhibition is 21% (inactive).
For the compound `C/C(=N\Nc1ccc([N+](=O)[O-])cc1)c1ccc([N+](=O)[O-])o1`, the inhibition is 8% (inactive).
Take `O=C(Nc1ccc(O)cc1)c1ccc2c(c1)C(=O)N(c1ccccn1)C2=O`: the inhibition is 13% (inactive).
On to `CC(=O)NN1C(=O)/C(=C\c2ccc(I)o2)SC1=S`, for which the inhibition was 0% (inactive).
As for `COc1cc([N+](=O)[O-])cc(/C=C2\C(=O)NC(=O)N(c3ccc(Cl)cc3)C2=O)c1O`, the inhibition is 7% (inactive).
As to `CC(C)NC(=O)C12CC3(C)CC(C)(CC(C)(C3)C1)C2`, the inhibition was 0% (inactive).
Take `COc1ccc(N2C(=O)NC(=O)/C(=C/c3ccc(I)o3)C2=O)cc1`: the inhibition is 11% (inactive).
The value for `COc1cccc(/C=C/c2nc3ccccc3c(=O)n2-c2cccc([N+](=O)[O-])c2)c1O` was 27% (inactive).
In the case of `CCOC(=O)c1ccc(NC(=O)c2cn(-c3ccccc3)nc2-c2ccccc2)cc1`, the inhibition is 9% (inactive).
Turning to `COc1ccc(C(=O)OCC(=O)c2ccc([N+](=O)[O-])cc2)cc1OC`, the inhibition was 7% (inactive).
On to `O=C(Nc1ccc(Cl)cc1)Nc1ccc(-c2nc3ccccc3s2)cc1`, for which the inhibition was 17% (inactive).
The value for `Cc1cccc(C2=N/C(=C/c3ccc([N+](=O)[O-])cc3)C(=O)N2c2ccc(O)cc2)c1` was 44% (inactive).
Turning to `CCSc1nnc(NC(=O)c2ccc(Cl)cc2)s1`, the inhibition is 4% (inactive).
The value for `O=C(Nc1ccc(OCc2ccccc2)cc1)c1cccc2ccccc12` was 15% (inactive); that for `COc1ccc(C(=O)Nc2ccc3nn(-c4ccccc4)nc3c2)cc1[N+](=O)[O-]` was 18% (inactive).
Take `N=C1/C(=C/c2ccc(-c3ccc(Cl)cc3Cl)o2)C(=O)N=C2SC(c3ccccc3)=NN12`: the inhibition is 2% (inactive).
Turning to `CC(C)(C)c1ccc(C(=O)NC2CCCC2)cc1`, the inhibition is 2% (inactive).
The value for `CC(=O)OCCN1C(=O)c2ccc(Oc3cccc(Oc4ccc5c(c4)C(=O)N(CCOC(C)=O)C5=O)c3)cc2C1=O` was 10% (inactive); that for `COc1ccc(C(=O)NC(=S)Nc2ccc(-c3nc4ccccc4o3)cc2)cc1Br` was 20% (inactive).
As to `O=[N+]([O-])c1cc2c(cc1C=Nc1cc(Cl)cc(Cl)c1)OCO2`, the inhibition is 5% (inactive).
As to `CC1=NN(c2ccc(S(N)(=O)=O)cc2)C(=O)/C1=C\c1ccc(-c2ccc(C(=O)OC(C)C)cc2)o1`, the inhibition was 25% (inactive).
`O=C1/C(=C/c2cccs2)SC(=S)N1CCCC(=O)N(Cc1ccccc1)c1ccccc1`: the inhibition was 50% (active).
With `COc1ccc(-c2nc3cc(NC(=O)c4ccc(C)c([N+](=O)[O-])c4)ccc3o2)cc1OC`, the inhibition was 3% (inactive).
As to `COc1ccc(N=CC2=C(O)CC(c3ccccc3)CC2=O)cc1OC` (stereo unspecified), the inhibition was 0% (inactive).
Turning to `CC(=O)N1CCN(c2ccc(NC(=O)c3ccc(-c4ccccc4)cc3)cc2)CC1`, the inhibition was 5% (inactive).
The value for `O=C1NC(=O)N(c2ccc(Cl)cc2)C(=O)/C1=C\C=C\c1ccccc1[N+](=O)[O-]` was 14% (inactive); that for `COc1ccc(/C=C/C(=O)c2ccc(I)cc2)cc1` was 8% (inactive).
In the case of `CCOC(=O)c1c(NC(=O)Cc2ccccc2)sc(C)c1C`, the inhibition was 0% (inactive).
On to `COc1ccc(-c2nc3cc(NC(=S)NC(=O)c4ccccc4C)ccc3o2)cc1`, for which the inhibition was 7% (inactive).
For `Cn1c(=O)c(Sc2ccccc2)c(Sc2ccccc2)c2ccccc21`, the inhibition is 43% (inactive).
The value for `N#C/C(=C\c1ccccc1)C(=O)Nc1ccccc1Br` was 9% (inactive).
For the compound `COc1ccc(/C=N/NC(=S)Nc2cccc(C)c2)c2ccccc12`, the inhibition is 5% (inactive).
On to `CC(Nc1cc(Cl)ccc1[N+](=O)[O-])c1ccc(Br)cc1` (stereo unspecified), for which the inhibition is 54% (active).
As to `Cc1ccc(O)c(/C=N/n2c(-c3ccccc3)n[nH]c2=S)c1`, the inhibition is 13% (inactive).
With `O=C(/C=C/c1ccc(-c2ccc(Cl)cc2Cl)o1)c1ccc(F)cc1`, the inhibition is 27% (inactive).
Consider `CCc1ccc(C2=NN(c3ccccc3)C(c3cn(-c4ccccc4)nc3-c3cccnc3)C2)cc1` (stereo unspecified), for which the inhibition was 20% (inactive).
In the case of `O=C(CSc1nc2ccc(N3C(=O)c4ccccc4C3=O)cc2s1)Nc1ccc(Br)cc1`, the inhibition is 28% (inactive).
Take `CCc1ccccc1NC(=O)C(=O)NCCCOC`: the inhibition was 14% (inactive).
The value for `COc1ccc(C2NC(=S)NC(C)=C2C(=O)Nc2ccc(C)c(Cl)c2)cc1` (stereo unspecified) was 10% (inactive); that for `Cc1ccc(-c2n[nH]c(=S)n2/N=C/c2cc(Br)ccc2O)cc1` was 15% (inactive); that for `Fc1cccc(-c2n[nH]c(=S)n2-c2ccccc2)c1` was 5% (inactive).
Regarding `Cc1ccc(C(=O)Nc2cc(C)cc(C)c2)cc1`, the inhibition was 0% (inactive).
For the compound `Oc1cccc(/C=N/Nc2nc(-c3ccc(Br)cc3)cs2)c1`, the inhibition is 16% (inactive).
For the compound `Cc1ccc(-c2nc3ccccc3s2)cc1NC(=O)COc1ccc(Cl)cc1`, the inhibition was 69% (active).
In the case of `O=C(O)c1c(-c2ccccc2)oc2ccc(OCc3ccccc3)cc12`, the inhibition is 0% (inactive).
In the case of `N#C/C(=C/c1ccc(O)cc1)C(=O)Nc1ccc(O)cc1`, the inhibition was 8% (inactive).
Regarding `Cc1ccccc1OCCNc1cc(N2CCOCC2)ccc1[N+](=O)[O-]`, the inhibition is 10% (inactive).
`Cc1ccc(-n2nc3cc(C)c(NC(=O)c4cccc([N+](=O)[O-])c4C)cc3n2)cc1`: the inhibition was 51% (active).
Consider `Cc1cc2nc(-c3ccc(NC(=O)c4ccc(-c5ccccc5[N+](=O)[O-])o4)cc3)oc2cc1C`, for which the inhibition was 52% (active).
Take `COc1ccc(CCN(C)C2CC(=O)N(c3ccc(F)cc3)C2=O)cc1OC` (stereo unspecified): the inhibition was 0% (inactive).
As to `CC(=O)C1=C(c2ccccc2)S/C(=C2/C(=S)C(C)(C)N(C(C)=O)c3ccc(C)cc32)S1`, the inhibition is 50% (active).
Consider `O=C1NC(=S)S/C1=C\c1ccc(O)c(O)c1`, for which the inhibition was 78% (active).
Regarding `COc1ccc(C(=O)N/C(=C\c2cc(OC)c(OC)cc2[N+](=O)[O-])C(=O)Nc2ccc(C)cc2C)cc1`, the inhibition was 18% (inactive).
With `COc1ccc(Cl)cc1N(CC(=O)N1CCC(C)CC1)S(=O)(=O)c1ccc(C)c([N+](=O)[O-])c1`, the inhibition is 6% (inactive).
The value for `Cc1ccc(-n2nc3cc(C)c(NC(=O)c4cc(Cl)ccc4Cl)cc3n2)cc1` was 5% (inactive).
